# Data as given in PubChem BioAssay (EPA / NIEHS).
# Results filed as inconclusive are left out. The source made the active and inactive calls. Rule for the calls, unless noted: active = hit-call score of the fitted dose curve at least 0.9, where 1 is the maximum; inconclusive = response in the unintended direction; inactive = score below 0.9.
# Key:
# CDK2 (gene 1017) = CDK2 (gene 1017) (UniProt P24941); assay: NVS_ENZ_hCDK2: NovaScreen (NVS) Enzymatic Assay for human Cyclin-Cependent Kinase 2 (CDK2) (AID 2283144)
# Method in brief: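 Cell-free recombinant human CDK2 with fluorescent substrate, product separated by electrophoretic mobility shift; 1 hr read. Primary screen at 25 uM in duplicate, actives retested in concentration-response up to 50 uM; loss of signal versus DMSO.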
# [1] = biological target: human Protein Tyrosine Phosphatase Receptor Type M (PTPRM), PTPRM (gene 5797) (UniProt P28827); assay: NVS_ENZ_hPTPRM: NovaScreen (NVS) Enzymatic Assay for human Protein Tyrosine Phosphatase Receptor Type M (PTPRM) (AID 2283215)
# Method in brief: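 Cell-free recombinant PTPRM with fluorogenic substrate; product separated from substrate by electrophoretic mobility shift and read by fluorescence, 1.33 h after dosing. Primary screen single concentration (25 uM) in duplicate; actives retested in concentration series; loss of signal versus DMSO.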
# [2] = read-out: Cyclin D2 (CCND2), CCND2 (gene 894); assay: LTEA_HepaRG_CCND2: Life Technologies and Expression Analysis (LTEA) Assay for Cyclin D2 (CCND2) using HepaRG (AID 2283449; active = hit-call score of the fitted dose curve at least 0.9, where 1 is the maximum; inactive = score below 0.9;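 note: CCND2 transcript measured by TaqMan qRT-PCR and normalised to three housekeeping genes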); details: mRNA level, 48 h; actives raise or lower the signal
# Method in brief: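 Differentiated human HepaRG cells were exposed for 48 h in serum-free induction medium to eight half-log concentrations topping at 100 uM (0.5% DMSO vehicle). CCND2 mRNA was quantified by TaqMan qRT-PCR, normalised to ACTB, GAPDH and POLR2A, and fitted bidirectionally against DMSO.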
# [3] = Tanguay_ZF_120hpf_CIRC_legacy: (Legacy) Oregon State University Tanguay Lab 120 Hour Post-fertilization zebrafish Assay for Circulatory Malformation (AID 2283651)
# Method in brief: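 Read-out: presence or absence of circulatory malformation at 120 hpf, scored by brightfield microscopy, fitted in the gain-of-signal direction against DMSO baseline. Wild-type 5D larvae were exposed from 6 hpf after enzymatic chorion removal.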
# [4] = biological target: human Vascular Endothelial Growth Factor Receptor 3 (VEGFR3), FLT4 (gene 2324) (UniProt P35916); assay: NVS_ENZ_hVEGFR3: NovaScreen (NVS) Enzymatic Assay for human Vascular Endothelial Growth Factor Receptor 3 (VEGFR3) (AID 2283229)
# Method in brief: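 Cell-free recombinant VEGFR3 kinase reaction with fluorescent substrate, read 1 h after dosing by electrophoretic mobility shift separation of substrate and product. Single-concentration duplicate screen at 25 uM, then concentration-response up to 50 uM; loss of activity versus DMSO.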
# [5] = NVS_IC_rCaBTZCHL: NovaScreen (NVS) Ion Channel Assay for Calcium Channel, Type L, Benzothiazepine Site (CaBTZCHL) (AID 2283337)
# Method in brief: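 Scintillation counting of filter-bound radioligand gave the read-out, with reduced binding versus DMSO scored as activity. Membranes came from rat cortex and were read 1.5 h after compound addition. Chemicals were screened first in duplicate at 25 uM.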
# [6] = biological target: rat Gamma-Aminobutyric Acid Type A Receptor BDZ, alpha 6 site (GABARa6), Gabra6 (gene 29708) (UniProt P30191); assay: NVS_LGIC_rGABARa6: NovaScreen (NVS) Ligand-Gated Ion Channel Assay for rat Gamma-Aminobutyric Acid Type A Receptor BDZ, alpha 6 site (GABARa6) (AID 2283339)
# Method in brief: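 Rat cerebellar membranes; radioligand binding, filtration and scintillation counting, read 1 h after dosing. Single-concentration duplicate screen at 25 uM, then concentration-response up to 50 uM for actives; loss of signal fitted versus DMSO baseline.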
# [7] = STM_H9_NormalizedViability: Cytotoxicity Assessment at 120 hours in the Stemina devTOX quickPredict H9 human embryonic stem cell (hESC)-based Assay (AID 2283784)
# Method in brief: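 Pluripotent H9 cells dosed, fresh medium plus compound q24h → cell layer read by CellTiter-Fluor → RFU blank-corrected, normalized to DMSO 0.1% mean. Loss-of-signal fit, DMSO as baseline.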
# [8] = CCTE_Mundy_HCI_Cortical_Synap_Neur_Matur_BPCount: CCTE's Synaptogenesis and Neurite Maturation Assay in rat cortical cells for Branch Point Count, Mundy Lab (AID 2284211; active = hit-call score of the fitted dose curve at least 0.9, where 1 is the maximum; inactive = score below 0.9)
# Method in brief: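 Rat primary cortical cultures, AraC added DIV 5; chemicals dosed DIV 7 through DIV 12. Fixed cells stained for MAP2, synaptophysin and Hoechst; neurite branch points counted by automated high-content imaging, fitted relative to DMSO.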
# [9] = CCTE_Mundy_HCI_Cortical_NOG_NeuriteCount: CCTE's Neurite Outgrowth Assay in rat cortical cells for Neurite Count, Mundy Lab (AID 2284212; active = hit-call score of the fitted dose curve at least 0.9, where 1 is the maximum; inactive = score below 0.9;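 note: cells fixed about two days after chemical exposure began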)
# Method in brief: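 Neurite number per cell from high-content imaging of betaIII-tubulin immunostaining, with Hoechst nuclear counterstain.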
# [10] = CCTE_Mundy_HCI_Cortical_Synap_Neur_Matur_NeuriteCount: CCTE's Synaptogenesis and Neurite Maturation Assay in rat cortical cells for Neurite Count, Mundy Lab (AID 2284222; active = hit-call score of the fitted dose curve at least 0.9, where 1 is the maximum; inactive = score below 0.9;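 note: exposure from day 7 to day 12 in vitro with readout at day 12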)
# Method in brief: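 In this multiplexed morphology readout, rat primary cortical neurons are fixed at DIV 12 following dosing at DIV 7 and stained for MAP2, synaptophysin and nuclei. High-content image analysis yields neurite count.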
# [11] = CCTE_Mundy_HCI_Cortical_NOG_NeuronCount: CCTE's Neurite Outgrowth Assay in rat cortical cells for Neuron Count, Mundy Lab (AID 2284236);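 note: neurons counted by imaging betaIII-tubulin and Hoechst stained cortical cells; cells exposed to compound for about 48 hours before fixation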
# Method in brief: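 Read-out: neuron number by high-content imaging of betaIII-tubulin (Alexa Fluor-488) and Hoechst-labelled rat primary cortical cells.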
# [12] = CCTE_Mundy_HCI_Cortical_NOG_BPCount: CCTE's Neurite Outgrowth Assay in rat cortical cells for Branch Point Count, Mundy Lab (AID 2284237; active = hit-call score of the fitted dose curve at least 0.9, where 1 is the maximum; inactive = score below 0.9;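 note: branch points counted about two days after chemical exposure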)
# Method in brief: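 Measured 50.33 h after dosing, this morphology endpoint uses rat primary cortical cultures labelled for betaIII-tubulin. Branch points are quantified by high-content imaging, with DMSO as negative control and baseline.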
# [13] = biological target: human Vascular Endothelial Growth Factor Receptor 1 (VEGFR1), FLT1 (gene 2321) (UniProt P17948); assay: NVS_ENZ_hVEGFR1: NovaScreen (NVS) Enzymatic Assay for human Vascular Endothelial Growth Factor Receptor 1 (VEGFR1) (AID 2283226)
# Method in brief: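 Cell-free assay of recombinant human VEGFR1 kinase with substrate, measured 1 h after dosing; fluorescence with electrophoretic mobility-shift separation of substrate and product, referenced to DMSO; primary screen at 25 uM in duplicate, actives then run in concentration series.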
# [14] = biological target: human Neurokinin, NK2 Receptor, TACR2 (gene 6865) (UniProt P21452); assay: NVS_GPCR_hNK2: NovaScreen (NVS) G Protein-Coupled Receptor Assay for human Neurokinin, NK2 Receptor (AID 2283278);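 note: actives reduce bound radioligand signal relative to DMSO baseline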
# Method in brief: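 Test chemicals displace a radioligand from receptor prepared from CHO cells in a cell-free format, read after 4 hours by scintillation counting on filters. Screening starts at 25 uM in duplicate, and active chemicals then go to concentration series.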
# [15] = biological target: human Opioid Receptor Mu (Opiate Mu), OPRM1 (gene 4988) (UniProt P35372); assay: NVS_GPCR_hOpiate_mu: NovaScreen (NVS) G Protein-Coupled Receptor Assay for human Opioid Receptor Mu (Opiate Mu) (AID 2283290);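 note: hits lower bound tracer signal versus DMSO meaning displacement of the ligand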
# Method in brief: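 Here, radioligand binding to CHO-extracted receptor was measured after 2.5 h using filter-based scintillation detection. Initial single-concentration screening used 25 uM in duplicate with plate controls; confirmed actives went to concentration-response testing.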
# [16] = biological target: human Thyroid Receptor Alpha (TRa), THRA (gene 7067) (UniProt P10827); assay: NVS_NR_hTRa_Antagonist: NovaScreen (NVS) Nuclear Receptor Binding Assay for human Thyroid Receptor Alpha Antagonism (TRa) (AID 2283362);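 note: activity is loss of signal relative to DMSO baseline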
# Method in brief: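 Cell-free AlphaLISA chemiluminescent binding read 1 h after dosing, antagonist mode; signal loss versus DMSO baseline. Primary screen in duplicate at 25 uM, then concentration series for actives.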
# [17] = read-out: Nuclear factor NF-kappa-B p105 subunit (Homo sapiens) (UniProt P19838); assay: LTEA_HepaRG_NFKB1: Life Technologies and Expression Analysis (LTEA) Assay for Nuclear Factor Kappa B Subunit 1 (NFKB1) using HepaRG (AID 2283521; active = hit-call score of the fitted dose curve at least 0.9, where 1 is the maximum; inactive = score below 0.9;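 note: TaqMan qRT-PCR transcript normalised to ACTB GAPDH and POLR2A housekeeping genes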); details: mRNA level, 48 h; actives raise or lower the signal
# Method in brief: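 Human HepaRG cells receive eight half-log concentrations, highest 100 uM, for 48 h. NFKB1 expression is then quantified by qRT-PCR and analysed for up- or down-regulation relative to 0.5% DMSO vehicle.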
# human Vascular Endothelial Growth Factor Receptor 3 (VEGFR3), FLT4 (gene 2324), sequence (P35916 whole entry, looked up): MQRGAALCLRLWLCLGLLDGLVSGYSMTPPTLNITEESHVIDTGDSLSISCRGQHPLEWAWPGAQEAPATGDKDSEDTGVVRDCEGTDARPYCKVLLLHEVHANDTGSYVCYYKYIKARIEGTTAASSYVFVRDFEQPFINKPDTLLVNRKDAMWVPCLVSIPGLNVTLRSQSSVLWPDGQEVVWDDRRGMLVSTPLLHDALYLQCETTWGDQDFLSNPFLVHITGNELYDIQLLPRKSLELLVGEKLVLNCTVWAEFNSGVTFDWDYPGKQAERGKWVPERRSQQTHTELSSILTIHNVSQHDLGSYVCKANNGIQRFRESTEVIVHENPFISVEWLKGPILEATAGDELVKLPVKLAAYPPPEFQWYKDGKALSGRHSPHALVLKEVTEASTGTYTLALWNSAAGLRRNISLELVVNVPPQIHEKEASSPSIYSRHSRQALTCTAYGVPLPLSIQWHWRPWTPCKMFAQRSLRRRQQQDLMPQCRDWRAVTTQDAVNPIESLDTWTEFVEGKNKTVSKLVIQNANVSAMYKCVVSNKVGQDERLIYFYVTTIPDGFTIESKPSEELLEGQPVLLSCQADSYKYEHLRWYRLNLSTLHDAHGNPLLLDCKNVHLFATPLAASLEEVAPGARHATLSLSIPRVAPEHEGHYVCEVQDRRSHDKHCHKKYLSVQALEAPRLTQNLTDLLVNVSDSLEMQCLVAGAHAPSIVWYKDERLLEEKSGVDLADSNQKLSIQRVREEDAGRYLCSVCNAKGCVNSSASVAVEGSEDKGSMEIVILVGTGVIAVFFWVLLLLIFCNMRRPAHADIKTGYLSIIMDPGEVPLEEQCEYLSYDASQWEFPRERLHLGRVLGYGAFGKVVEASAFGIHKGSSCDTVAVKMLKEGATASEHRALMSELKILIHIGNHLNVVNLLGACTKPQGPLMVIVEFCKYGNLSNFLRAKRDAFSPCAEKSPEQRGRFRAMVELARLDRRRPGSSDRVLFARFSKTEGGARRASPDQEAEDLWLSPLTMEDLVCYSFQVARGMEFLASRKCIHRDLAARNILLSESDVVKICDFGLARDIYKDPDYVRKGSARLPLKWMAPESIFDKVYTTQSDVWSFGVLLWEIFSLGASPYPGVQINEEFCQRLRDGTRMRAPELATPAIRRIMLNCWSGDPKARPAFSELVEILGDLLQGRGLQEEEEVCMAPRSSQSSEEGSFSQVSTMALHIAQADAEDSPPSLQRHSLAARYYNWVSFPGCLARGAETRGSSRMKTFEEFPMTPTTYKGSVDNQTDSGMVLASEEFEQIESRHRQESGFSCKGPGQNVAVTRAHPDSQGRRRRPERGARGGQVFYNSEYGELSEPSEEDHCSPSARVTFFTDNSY
# human Protein Tyrosine Phosphatase Receptor Type M (PTPRM), PTPRM (gene 5797), sequence (P28827 whole entry, looked up): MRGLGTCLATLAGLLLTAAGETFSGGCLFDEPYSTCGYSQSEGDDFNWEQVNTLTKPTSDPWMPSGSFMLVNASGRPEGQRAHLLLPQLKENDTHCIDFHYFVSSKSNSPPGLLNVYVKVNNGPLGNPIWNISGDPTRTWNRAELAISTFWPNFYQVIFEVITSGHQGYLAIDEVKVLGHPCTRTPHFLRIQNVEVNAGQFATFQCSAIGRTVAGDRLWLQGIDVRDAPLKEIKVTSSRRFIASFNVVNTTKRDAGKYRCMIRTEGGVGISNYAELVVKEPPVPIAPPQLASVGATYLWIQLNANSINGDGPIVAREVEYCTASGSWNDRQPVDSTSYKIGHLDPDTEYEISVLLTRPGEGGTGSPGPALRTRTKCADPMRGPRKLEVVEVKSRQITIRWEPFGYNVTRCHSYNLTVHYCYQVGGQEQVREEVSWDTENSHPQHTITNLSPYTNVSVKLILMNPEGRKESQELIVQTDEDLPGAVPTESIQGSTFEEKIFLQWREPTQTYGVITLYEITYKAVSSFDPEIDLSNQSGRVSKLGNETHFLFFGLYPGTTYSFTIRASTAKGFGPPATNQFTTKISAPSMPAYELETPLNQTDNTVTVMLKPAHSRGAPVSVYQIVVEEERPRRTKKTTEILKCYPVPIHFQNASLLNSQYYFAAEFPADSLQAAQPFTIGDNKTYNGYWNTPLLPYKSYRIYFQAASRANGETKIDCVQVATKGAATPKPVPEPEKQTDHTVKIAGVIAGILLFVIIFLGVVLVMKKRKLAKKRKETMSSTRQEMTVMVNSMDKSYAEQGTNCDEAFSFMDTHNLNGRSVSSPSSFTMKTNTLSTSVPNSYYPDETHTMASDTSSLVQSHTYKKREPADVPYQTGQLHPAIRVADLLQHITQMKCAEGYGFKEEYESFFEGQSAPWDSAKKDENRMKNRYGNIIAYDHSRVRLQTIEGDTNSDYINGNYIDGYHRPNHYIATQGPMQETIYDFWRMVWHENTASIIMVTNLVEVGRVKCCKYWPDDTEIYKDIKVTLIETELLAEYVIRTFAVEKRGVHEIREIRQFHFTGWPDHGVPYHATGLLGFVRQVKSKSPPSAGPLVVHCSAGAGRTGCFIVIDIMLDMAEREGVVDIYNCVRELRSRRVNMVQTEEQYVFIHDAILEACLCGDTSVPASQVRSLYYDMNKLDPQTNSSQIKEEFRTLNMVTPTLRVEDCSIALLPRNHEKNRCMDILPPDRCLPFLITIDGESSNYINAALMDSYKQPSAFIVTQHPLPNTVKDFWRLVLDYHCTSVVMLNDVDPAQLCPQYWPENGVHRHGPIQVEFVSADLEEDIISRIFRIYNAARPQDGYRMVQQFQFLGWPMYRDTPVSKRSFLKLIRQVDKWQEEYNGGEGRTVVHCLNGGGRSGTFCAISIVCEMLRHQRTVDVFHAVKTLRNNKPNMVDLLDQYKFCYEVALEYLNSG
# Nuclear factor NF-kappa-B p105 subunit (Homo sapiens), sequence (P19838 whole entry, looked up): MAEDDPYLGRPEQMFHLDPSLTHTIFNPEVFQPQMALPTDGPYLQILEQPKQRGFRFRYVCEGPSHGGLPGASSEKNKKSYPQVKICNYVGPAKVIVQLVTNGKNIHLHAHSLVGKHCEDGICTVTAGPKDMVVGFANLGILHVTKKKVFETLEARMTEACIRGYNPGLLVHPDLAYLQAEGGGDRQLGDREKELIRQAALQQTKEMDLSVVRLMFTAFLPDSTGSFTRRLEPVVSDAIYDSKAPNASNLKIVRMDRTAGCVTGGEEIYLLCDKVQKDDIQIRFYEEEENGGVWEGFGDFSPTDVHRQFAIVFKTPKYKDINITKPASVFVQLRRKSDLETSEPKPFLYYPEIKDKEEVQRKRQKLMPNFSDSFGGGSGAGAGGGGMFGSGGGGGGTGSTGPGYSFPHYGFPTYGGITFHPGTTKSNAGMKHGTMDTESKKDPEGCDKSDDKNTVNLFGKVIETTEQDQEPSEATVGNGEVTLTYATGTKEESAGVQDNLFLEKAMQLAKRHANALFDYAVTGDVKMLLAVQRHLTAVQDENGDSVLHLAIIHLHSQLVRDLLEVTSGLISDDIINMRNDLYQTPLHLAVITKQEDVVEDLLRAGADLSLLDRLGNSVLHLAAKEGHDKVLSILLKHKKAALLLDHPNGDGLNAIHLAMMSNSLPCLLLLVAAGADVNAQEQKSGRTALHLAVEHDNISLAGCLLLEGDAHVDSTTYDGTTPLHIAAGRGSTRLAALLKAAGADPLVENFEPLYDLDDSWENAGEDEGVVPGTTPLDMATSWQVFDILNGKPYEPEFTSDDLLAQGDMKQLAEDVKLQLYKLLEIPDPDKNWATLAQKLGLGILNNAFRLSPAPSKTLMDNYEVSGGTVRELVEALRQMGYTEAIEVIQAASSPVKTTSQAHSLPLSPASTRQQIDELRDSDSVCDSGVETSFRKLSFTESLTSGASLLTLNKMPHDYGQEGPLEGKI
# rat Gamma-Aminobutyric Acid Type A Receptor BDZ, alpha 6 site (GABARa6), Gabra6 (gene 29708), sequence (P30191 whole entry, looked up): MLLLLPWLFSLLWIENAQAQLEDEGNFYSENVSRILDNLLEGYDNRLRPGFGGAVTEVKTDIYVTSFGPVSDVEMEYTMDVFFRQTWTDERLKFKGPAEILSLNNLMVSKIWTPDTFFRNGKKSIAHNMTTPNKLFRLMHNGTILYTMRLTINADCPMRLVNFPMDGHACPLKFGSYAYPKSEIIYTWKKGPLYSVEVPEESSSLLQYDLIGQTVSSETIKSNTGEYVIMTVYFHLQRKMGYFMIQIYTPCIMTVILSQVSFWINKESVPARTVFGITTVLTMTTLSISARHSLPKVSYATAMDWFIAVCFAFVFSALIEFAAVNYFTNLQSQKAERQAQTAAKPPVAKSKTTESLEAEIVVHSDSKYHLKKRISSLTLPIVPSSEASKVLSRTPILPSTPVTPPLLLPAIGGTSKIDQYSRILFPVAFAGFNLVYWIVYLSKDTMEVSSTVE
# human Neurokinin, NK2 Receptor, TACR2 (gene 6865), sequence (P21452 whole entry, looked up): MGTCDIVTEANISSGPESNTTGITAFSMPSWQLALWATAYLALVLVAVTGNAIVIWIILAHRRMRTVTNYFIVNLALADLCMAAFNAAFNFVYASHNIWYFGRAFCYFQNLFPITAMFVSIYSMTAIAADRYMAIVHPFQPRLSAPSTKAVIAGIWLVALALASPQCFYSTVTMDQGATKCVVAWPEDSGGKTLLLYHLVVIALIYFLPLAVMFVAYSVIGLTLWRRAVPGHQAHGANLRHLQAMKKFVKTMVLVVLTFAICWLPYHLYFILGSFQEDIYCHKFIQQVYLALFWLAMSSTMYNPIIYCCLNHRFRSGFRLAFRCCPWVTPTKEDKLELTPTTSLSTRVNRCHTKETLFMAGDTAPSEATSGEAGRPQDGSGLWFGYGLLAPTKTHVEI
# human Opioid Receptor Mu (Opiate Mu), OPRM1 (gene 4988), sequence (P35372 whole entry, looked up): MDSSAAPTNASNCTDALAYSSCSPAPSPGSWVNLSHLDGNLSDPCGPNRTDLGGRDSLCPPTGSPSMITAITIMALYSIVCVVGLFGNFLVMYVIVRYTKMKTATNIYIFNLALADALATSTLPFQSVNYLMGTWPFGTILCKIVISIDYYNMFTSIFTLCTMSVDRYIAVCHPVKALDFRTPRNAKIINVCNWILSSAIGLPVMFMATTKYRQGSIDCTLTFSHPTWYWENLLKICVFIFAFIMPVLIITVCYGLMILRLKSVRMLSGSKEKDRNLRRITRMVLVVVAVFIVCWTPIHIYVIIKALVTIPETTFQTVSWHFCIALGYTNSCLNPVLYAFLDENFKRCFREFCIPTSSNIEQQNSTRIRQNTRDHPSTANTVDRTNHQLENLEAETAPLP
smiles,measurement,setting,value
N#CCCCCC#N,outcome,CDK2 (gene 1017),inactive
same,outcome,[1],inactive
same,outcome,[2],inactive
same,outcome,[3],inactive
CC(Cc1ccc(C(C)(C)C)cc1)CN1C[C@@H](C)O[C@@H](C)C1 (stereo partly specified),outcome,[4],inactive
c1ccc(Nc2ccc3ccccc3c2)cc1,outcome,[5],inactive
C=COCCCl,outcome,[6],inactive
Cc1ccc(OP(=O)(Oc2ccc(C)cc2)Oc2ccc(C)cc2)cc1 (tested in a mixture with another compound),outcome,[7],inactive
same,outcome,[8],inactive
same,AC50,[9],20.6 µM (active)
same,outcome,[10],inactive
same,AC50,[11],25.6 µM (active)
same,AC50,[12],20.2 µM (active)
BrCBr,outcome,[13],inactive
O=C1C=CC(=O)C=C1,AC50,[14],0.927 µM (active)
same,AC50,[15],9.86 µM (active)
CC1CCCC1.[C-]#[O+].[C-]#[O+].[C-]#[O+].[Mn],outcome,[16],inactive
O=[N+]([O-])c1ccc(Cl)cc1,outcome,CDK2 (gene 1017),inactive
same,outcome,[1],inactive
same,outcome,[4],inactive
same,outcome,[17],inactive
